The compounds below were run on T1, p38-gamma. Conditions: concentration: 1 μM, replicates: in singlicate; n = 1.
T1 construct: gene MAPK12
`CN1CCN(Cc2cccc(-c3ccc4c(Nc5ccc(Oc6ccccc6)cc5)ccnc4c3)c2)CC1` [GW578342] was tested, and the “%Inh” value was 2%. For `O=C(Nc1ccccc1F)NC1CCN(c2ccnc(Nc3ccc(F)cc3)n2)CC1` [GSK1379800], the “%Inh” value was 0%. For `Cl.c1ccc(-c2ccc3c(Nc4ccc5[nH]ncc5c4)ccnc3c2)nc1` [GW440137], the “%Inh” value was 14%. For `CCn1c(-c2nonc2N)nc2c(C#CC(C)(C)O)nc(OC[C@H](N)c3ccccc3)cc21` [GSK943949], the “%Inh” value was 34%. In the case of `O=C(Nc1cccc(-c2nn3ccccc3c2-c2ccnc(Nc3cccc(C(F)(F)F)c3)n2)c1)c1c(F)cccc1F` [GSK292658], the “%Inh” value is reported as 0%. In the case of `Cn1cc(-c2ccc3c(c2)CCN3C(=O)Cc2cccc(F)c2)c2c(N)ncnc21` [GSK2603358], the “%Inh” value is reported as 19%. For `COc1cc(Nc2nccc(N3CCC(NC(=O)c4cc5ccccc5s4)C3)n2)cc(OC)c1OC` (stereo not shown) [GSK1379760], the “%Inh” value was 26%. In the case of `COCCOCCOc1cc2ncc3c4ccc(C#N)cc4[nH]c3c2cc1OC`, the “%Inh” value is reported as 23%. `Cl.Cl.NCC(NC(=O)c1cc(-c2ccccc2)c(-c2ccnc3[nH]ccc23)s1)c1ccccc1` (stereo not shown) [GSK1321561] was tested, and the “%Inh” value was 0%. `COc1cc(Nc2nccc(-c3c(-c4cccc(NC(=O)c5c(F)cccc5F)c4)nn4ncccc34)n2)cc(OC)c1OC` [GSK327238] was tested, and the “%Inh” value was 21%. `CN(C)S(=O)(=O)c1cc(-c2ccc3nccc(-c4cccc(S(N)(=O)=O)c4)c3c2)cnc1N` [GSK1669921] was tested, and the “%Inh” value was 23%. `Cl.Cl.NCC(NCc1ccc(-c2ccnc3[nH]ccc23)s1)c1ccccc1` (stereo not shown) [GSK1321565] was tested, and the “%Inh” value was 0%. For `Cc1ccc(S(=O)(=O)Nc2ccc(Nc3nccc(Nc4cccc5[nH]ncc45)n3)cc2)cc1` [GSK581271], the “%Inh” value was 0%. `CC(=O)Nc1nc2cnc(Nc3cc(NC(=O)c4cccc(C5(C#N)CC5)c4Cl)ccc3C)nc2s1` was tested, and the “%Inh” value was 0%. `CNC(=O)c1ccccc1Nc1nc(Nc2ccc(N3CCOCC3)cc2)ncc1Cl.Cl` [GSK1576028] was tested, and the “%Inh” value was 13%. For `Cc1ccc(C(=O)N2CC[C@@H](O)C2)cc1-n1c(C)cc(OCc2ccc(F)cc2F)c(Br)c1=O`, the “%Inh” value was 5%. For `COc1ccc(Nc2nccc(N3CCC(NC(=O)Nc4cccc(OC)c4)C3)n2)cc1` (stereo not shown) [GSK1379742], the “%Inh” value was 0%. For `Cl.Cl.NCC(C(=O)Nc1cc(Br)c(-c2ccnc3[nH]ccc23)s1)c1ccccc1` (stereo not shown) [GSK1269851], the “%Inh” value was 0%. In the case of `Oc1cc(Nc2ccnc3cc(I)ccc23)ccc1F` [GW552771], the “%Inh” value is reported as 0%. With `COc1ccc(Nc2nccc(NCCNC(=O)c3cc4ccccc4s3)n2)cc1` [GSK1379896] the “%Inh” value was 5%. `CCS(=O)(=O)c1ccc(OC)c(Nc2nccc(-c3c(-c4cccc(NC(=O)c5c(F)cccc5F)c4)nn4ncccc34)n2)c1` [GSK326180] was tested, and the “%Inh” value was 0%. `COc1cccc(C(=O)Nc2cccc(Oc3ccc4nc(NC(=O)C5CC5)cn4n3)c2)c1` was tested, and the “%Inh” value was 39%. In the case of `CN(C)Cc1ccc(-c2ccc3c(Nc4ccc(Oc5ccccn5)cc4)ccnc3c2)o1` [GW567148], the “%Inh” value is reported as 0%. With `Clc1ccc(-c2nn3ncccc3c2-c2ccnc(Nc3ccc4c(c3)OCCO4)n2)cc1` [GW829116] the “%Inh” value was 0%. For `Cl.c1ccc(-c2ccc3c(Nc4ccc5[nH]ccc5c4)ccnc3c2)nc1` [GW440138], the “%Inh” value was 0%. `Fc1ccc(-c2ncn(C3CCNCC3)c2-c2ccnc(Oc3ccc(-c4ccccc4)cc3)n2)cc1` [SB-245391] was tested, and the “%Inh” value was 26%. For `O=C(Nc1cccc(Oc2ccc3nc(NC(=O)C4CC4)cn3n2)c1)c1ccccc1C(F)(F)F`, the “%Inh” value was 42%. `COc1cccc(C2=C(Nc3ccc(Cl)c(C(=O)O)c3)C(=O)NC2=O)c1` [SB-390769] was tested, and the “%Inh” value was 100%. With `Cc1ccc(C(=O)Nc2ccc(Nc3ccnc4cc(-c5nccs5)ccc34)cc2O)cc1.Cl` [GW494702] the “%Inh” value was 19%. With `Cc1ccc(C)c(NC(=O)NC2CCN(c3ccnc(Nc4ccc(F)cc4)n3)C2)c1` (stereo not shown) [GSK1379720] the “%Inh” value was 16%. `COc1ccc(-c2coc3ccc(-c4nnc(SCc5ccc(OC)c(C(F)(F)F)c5)o4)cc23)cc1` was tested, and the “%Inh” value was 16%. With `COc1cc(Nc2ncc3c(C)nc(-c4cc5ccccc5[nH]4)n3n2)cc(OC)c1OC` [GW869516] the “%Inh” value was 16%. In the case of `O=C(NC1CCN(c2ccnc(Nc3ccc(F)cc3)n2)C1)c1cc2ccccc2s1` (stereo not shown) [GSK1379716], the “%Inh” value is reported as 67%. In the case of `Cn1cc(-c2ccc3c(c2)CCN3C(=O)Cc2cccc(Cl)c2)c2c(N)ncnc21` [GSK2606590], the “%Inh” value is reported as 29%. For `COC(=O)Nc1nc2ccc(Oc3ccc(NC(=O)Nc4cc(C(F)(F)F)ccc4F)cc3)cc2n1C.Cl` [GW692089], the “%Inh” value was 44%. In the case of `O=C(O)C(F)(F)F.O=C(O)C(F)(F)F.O=c1[nH]ccc2nc(N[C@@H]3CCCNC3)nc(Nc3ccc(S(=O)(=O)N4CCOCC4)cc3)c12` [GSK2177277], the “%Inh” value is reported as 40%. With `CCn1c(-c2nonc2N)nc2c(C#CC(C)(C)O)ncc(OCCCCN)c21.O=C(O)C(F)(F)F.O=C(O)C(F)(F)F` [GSK507274] the “%Inh” value was 0%.

From PMC5540273 (PLoS ONE, 2017)
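Further: KINOMEscan kinase panel screen.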
